Screens as filed in PubChem BioAssay.
Shown are actives, neighbours in structure and some others; about 6.6% of the full set was active somewhere.
HepG2 tox = HepG2 cytotoxicity, counter-screen for TGF-b inhibitors | HepG2 CAGA-GFP viability, ATP luminescence, 18 h | Potency, µM (series often up to 46.1 µM), for inactives: at the highest dose activity change, negative = cytotoxicity, hits mostly cytotoxic | hit rate 0.76% among 410,000
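HepG2 CAGA-GFP cells (1000/well, DMEM with 1% FBS) received compound, then TGF-beta at 500 pg/mL final, and were incubated 18 hours at 37 degrees C. Viability was read by CellTiter-Glo luminescence. Media-only wells were set as complete cell-killing and DMSO as no toxicity.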
KB-V1 cytotox = KB-V1 MDR subline cytotoxicity | KB-V1 MDR cells viability, CellTiter-Glo, 72 h | Potency, µM (series often up to 46.1 µM), hits mostly cytotoxic | hit rate 3.4% among 400,000; also: % is scaled to controls: 0 for no effect and ±100 for the full control effect; nearly all actives have a fitted effect of over 60% in size
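KB-V1 MDR subline cells in DMEM (phenol-red free, 10% FBS) exposed to compounds in qHTS concentration series for 72 h at 37 degrees C. Viability read by CellTiter-Glo luminescence; concentration-effect curves fitted after normalization and correction.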
HT1080 IDH1KD tx = kills HT-1080 cells with IDH1 knockdown; HT-1080 IDH1 knockdown viability, ATP luminescence, 48 h; Potency, µM (highest dose often 46.1 µM), for inactives: top-dose activity, negative = toxicity, usual class: cytotoxic; hit rate 2% among 360,000; AID 686971;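 also: 0% = DMSO wells and -100% = cell-free medium wells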
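Viability of IDH1-knockdown HT-1080 fibrosarcoma cells was assessed by CellTiter-Glo after 48 h at 37 °C with titrated compound; concentration-effect curves were classified by fit quality and response size.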
TGFb SMAD3 inh = blocks TGF-b signaling | Potency, µM (doses to about 46.1 µM), for inactives: at the top dose activity, negative = inhibition, most hits filed as inhibitors | HepG2 CAGA-GFP TGF-b/SMAD3 reporter, GFP fluorescence, 18 h; TGF-beta stimulated, 500 pg/mL final | hit rate 1.2% among 410,000; also: % is scaled to controls: 0 for no effect and ±100 for the full control effect; nearly all actives have a fitted effect of over 65% in size
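Cell-based qHTS in HEPG2 carrying a CAGA-GFP Smad reporter; compounds added before 500 pg/mL final TGF-beta, 18 h incubation at 37 degrees C, GFP fluorescence quantified per cell by imaging cytometry.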
KB-3-1 tox = kills parental KB-3-1 adenocarcinoma cells; KB-3-1 viability, CellTiter-Glo ATP luminescence, 72 h; Potency, µM (doses to about 46.1 µM), most hits filed as cytotoxic; hit rate 1.4% among 400,000; AID 1347075; also: % is scaled to controls: 0 for no effect and ±100 for the full control effect; nearly all actives have a fitted effect of over 60% in size
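Using CellTiter-Glo luminescence, growth of non-resistant KB-3-1 adenocarcinoma cells is assessed 72 h after pin-tool compound addition at 37 °C. Normalized responses across the concentration series yield fitted curves.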
HT1080NT lethal = kills 2HG-producing HT-1080-NT fibrosarcoma cells; hit rate 1.6% among 360,000; AID 686970; HT-1080-NT fibrosarcoma viability, CellTiter-Glo ATP luminescence, 48 h; Potency, µM (series often up to 46.1 µM), inactives show at the top dose activity, negative = less viability, hits mostly cytotoxic;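 also: NT is the 2HG producing partner of a matched IDH1 knockdown line; 0% = DMSO-treated cells and -100% = media-only wells without cells; nearly all actives have a fitted effect of over 55% in size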
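A 48-hour cytotoxicity screen used HT-1080-NT cells plated 2 hours before compound delivery. ATP-based CellTiter-Glo luminescence measured viability, normalized to DMSO and no-cell controls.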
An asterisk follows results filed as active; i = inactive; ? = inconclusive; . = no result shown; [ ] = another dose, or the depositor's remark. Calls follow the shape of the dose curve; as a rule, active = well fitted curve in the direction sought with a large enough effect; inconclusive = small, poorly fitted or top-dose-only effect, or another doubt; inactive = no such curve, though single readings can be large; an effect the other way counts as inactive or inconclusive. Potency is read from the fitted curve at half-maximal effect.

SMILES | HepG2 tox | KB-V1 cytotox | HT1080 IDH1KD tx | TGFb SMAD3 inh | KB-3-1 tox | HT1080NT lethal
Cc1ccc(C23CC4CC(CC(NC(=O)NCCN(C)C)(C4)C2)C3)cc1 | -102.9% | i | ? | ? | i | 20.6µM*
COc1ccc(NC(=O)c2ccccn2)cc1OC | 5.9% | i | -1.7% | 24.1% | i | ?
N#Cc1ccc(N/N=C/c2cn(-c3ccccc3)nc2-c2ccccc2)c([N+](=O)[O-])c1 | -3.5% | ? | 13.9% | 2.8% | ? | 6.7%
COc1ccccc1CNC(=O)Cn1c(-c2ccc(F)cc2)cc(C(C)=O)c1C | 7.3% | i | . | ? | i | .
FC(F)(F)c1nc(-c2ccncc2)ncc1-c1nnnn1-c1ccccc1 | -37.5% | 20.6µM* | -5.9% | -2.4% | i | -0.2%
Cc1nc2cc(C(F)(F)F)ccc2n1CCNc1nc(-c2ccc([N+](=O)[O-])c(Cl)c2)cs1 | -34.3% | i | ? | 15.8µM* | ? | ?
Cc1ccc2[nH]c3c(c2c1)CC/C(=C/c1ccccc1)C3=O | -19.6% | 13µM* | 3.8% | 6.0% | i | -3.4%
Cc1ccc(O)c(C(=O)CC(=O)c2ccc(Cl)cc2)c1 | -15.9% | i | ? | ? | ? | ?
NC(c1csc(Nc2ccc(C(=O)c3ccccc3)cc2)n1)C1CCCCC1 (centres undefined) | -103.2% | i | 14.6µM* | ? | i | ?
C[C@@H]1CCCCO[C@@H](CN(C)Cc2ccc(Cl)c(Cl)c2)[C@@H](C)CN([C@H](C)CO)C(=O)c2cc(NC(=O)CCC(F)(F)F)ccc2O1 | -25.4% | ? | ? | ? | i | ?
COCc1cccc(-c2csc(C(C)(O)c3cccc(F)c3)n2)c1 (centres undefined) | -9.4% | i | ? | -26.7% | i | -18.2%
C=CCNC(=O)CN1CCC(c2nc3cc(C)c(C)cc3[nH]2)CC1 | -3.0% | i | -9.1% | -3.1% | i | 1.6%
Cc1cccn2cc(-c3ccc(S(=O)(=O)N4CCOCC4)cc3)nc12 | 3.0% | 2.31µM* | -19.1% | -4.6% | i | ?
CCCn1c(C)c(C(=O)OCC)c(O)c(-c2ccccc2)c1=O | 2.8% | i | 9.2% | 12.9% | i | 4.7%
O=C(N/N=C/c1ccc(F)cc1)c1c(O)c2ccccc2[nH]c1=O | -34.4% | 10.3µM* | -0.4% | -24.4% | ? | -2.3%
CCOc1ccc(N(CC)S(=O)(=O)N2CCCC(C(=O)Nc3ccc(NC(C)=O)cc3)C2)cc1 (centres undefined) | -16.1% | i | . | 0.6% | i | .
Cc1cc(C)cc(NC(=O)Cn2c3ncccc3c(=O)n2-c2ccc(C)c(C)c2)c1 | 2.6% | . | . | -7.2% | . | .
c1ccc2cnccc2c1 | 5.7% | i | . | -1.0% | i | .
CC(C)(C)NC(=O)C(c1ccncc1)N(Cc1ccco1)C(=O)c1ccc(-c2ccccc2)[nH]1 (centres undefined) | -11.5% | ? | 18.4µM* | -7.2% | i | 18.4µM*
COc1ccc(OCc2cc(C(=O)NC3Cc4ccccc4C3)no2)c(Cl)c1 | 10.6% | ? | ? | -8.1% | 4.61µM* | ?
Cc1cc(S(=O)(=O)Nc2c(C)nn(C)c2C)c(Cl)cc1Cl | 24.1% | 18.4µM* | -5.0% | 14.9% | ? | 2.1%
C=CCNc1oc(-c2cccc(F)c2)nc1C#N | -73.3% | i | . | ? | i | .
CC1CCCCN1CC(O)COCCC12CC3CC(CC(C3)C1)C2 (centres undefined) | -34.3% | ? | ? | -6.2% | 16.4µM* | ?
COc1ccc(-c2cn3cccc(C)c3n2)cc1F | -23.0% | ? | 5.5% | -0.5% | i | -5.0%
Cc1cc(NC(=O)CSc2nc(-c3cccs3)nc3ccccc23)no1 | -8.9% | ? | 5.17µM* | -23.4% | 5.8µM* | 5.8µM*
SMILES | HepG2 tox | KB-V1 cytotox | HT1080 IDH1KD tx | TGFb SMAD3 inh | KB-3-1 tox | HT1080NT lethal
CC(C)Oc1cccc(C(=O)C2CCCN(C(=O)c3cc(C(F)(F)F)[nH]n3)C2)c1 (centres undefined) | -1.7% | 20.6µM* | -15.2% | -11.6% | ? | -0.1%
Cc1ccc(-c2nnc(SCCC(=O)Nc3ccccc3)n2C)cc1 | -5.8% | i | . | -16.4% | i | .
COc1cc2ccccc2cc1C(=O)N1CCN(C(C)=O)CC1 | 6.1% | i | 4.3% | 0.2% | i | 0.0%
NC(Cc1ccc(Cl)cc1)c1csc(Nc2ccc(S(N)(=O)=O)cc2)n1 (centres undefined) | -23.4% | i | ? | -3.0% | i | ?
CCOC(=O)C1=C(C)C(c2ccccc2OC)NC(=S)N1 (centres undefined) | -15.1% | 23.1µM* | -2.2% | -15.3% | i | -4.9%
CN(C)C(=O)CSc1nnc(-c2ccco2)n1-c1ccccc1 | -3.1% | i | -1.0% | -0.9% | i | 0.9%
CC(C)n1c(SCC(=O)Nc2nc3ccccc3s2)nc2c1c(=O)n(C)c(=O)n2C | -18.1% | i | -11.7% | -6.1% | i | -2.6%
COc1ccc(N2CCN(C(CNC(=O)C(=O)NCc3cccnc3)c3cccnc3)CC2)cc1 (centres undefined) | -4.3% | i | . | 7.1% | i | .
COc1ccc(S(=O)(=O)NC(C)C(=O)Nc2ccccc2C(F)(F)F)cc1 (centres undefined) | 3.7% | 16.4µM* | -11.0% | 0.1% | i | 10.8%
Cc1cccc2cc(CN(CC3CCCO3)C(=O)NC3CCCCC3)c(=O)[nH]c12 (centres undefined) | -13.1% | i | -16.3% | 3.2% | i | 5.1%
Cc1ccccc1OCC(=O)NC(=S)Nc1ccc2c3c(cccc13)CC2 | 12.6µM* | i | -1.9% | 0.0% | i | 8.5%
CC(C)N1CCc2c(sc(NC(=O)c3ccc(C(=O)c4ccccc4)cc3)c2C(N)=O)C1 | -43.0% | i | 18.4µM* | ? | i | 20.6µM*
COc1ccc(C2CC(c3ccccc3OC(=O)/C=C/c3ccccc3)=NN2C(C)=O)cc1 (centres undefined) | -14.7% | i | -14.9% | -8.1% | i | 0.5%
O=C(Nc1ccc(N2CCN(Cc3ccccc3F)CC2)cc1)c1ccc([N+](=O)[O-])o1 | -47.2% | 14.6µM* | -6.2% | ? | ? | 14.6µM*
Cc1cccc(Cn2c(=O)n(-c3ccc(CC(=O)NCc4ccco4)cc3)c(=O)c3sccc32)c1 | -32.7% | ? | ? | ? | 23.1µM* | ?
O=C(NCCCCCCNC(=O)c1ccc(Br)s1)c1ccc(Br)s1 | -52.6% | 3.26µM* | ? | 0.0% | ? | ?
CN(C)CCNc1ccc2ncn3c4ccc(O)cc4c(=O)c1c23 | 1.2% | i | 20.6µM* | ? | ? | ?
